Rows were chosen to be rich in hits. Some 2.9% of all compounds tested hit in one or more screens of this group.
S2 tox – cell viability loss in ATXN counter-screen; AID 651635; hit rate 0.49% among 400,000; Potency, µM (series often up to 56.7 µM), usual class: cytotoxic; S2 cells (HEK-293 line with an ATXN2-luciferase reporter) viability, CellTiter-Fluor protease fluorescence, 24 h; further: nearly all actives have a fitted effect of over 40% in size
A549 viability – kills or reduces viability of A549 cells in Nrf2 counter-screen; A549 ARE-Fluc cells, CellTiter-Fluor viability, 18-24 h; Potency, µM (top dose mostly 46 µM), inactives show top-dose activity change, negative = cytotoxicity, actives largely listed as inhibitors; hit rate 0.16% among 390,000; AID 504648; further: on the % scale 0 is the no-effect control and ±100 the full control effect
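A549 ARE_Fluc cells in 5% FBS OPTI-MEM were exposed to compounds in concentration-response for 18-24 h at 37 deg C. Viability was read by CellTiter-Fluor fluorescence (Ex 405/Em 525) after 30 min, before the luciferase read.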
ATXN2 expr inh – reduces ATXN2 reporter expression in HEK-293 cells. AID 1745845. hit rate 0.72% among 360,000. Potency, µM (titrated, usually from 57 µM), without a hit: top-dose activity change, negative = inhibition, most hits filed as inhibitors. HEK-293 ATXN2-luciferase reporter, luminescence, 24 h; further: on the % scale 0 is the no-effect control and ±100 the full control effect; nearly all actives have a fitted effect of over 55% in size
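ATXN2-luciferase reporter cells (luciferase flanked by upstream and downstream ATXN2 gene portions) were treated 24 h at 37 °C with compounds at up to 57 uM. SteadyGlo luminescence gave expression; GF-AFC fluorescence gave viability.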
Nrf2 ARE act – Nrf2 pathway activation | Potency, µM (highest dose often 46.1 µM), for the others: at the highest dose activation, hits mostly activators | AREc32 ARE-luciferase reporter (MCF7-derived line), luminescence, 24 h | hit rate 0.31% among 410,000; further: % of control where 0% means no effect; nearly all actives have a fitted effect of over 65% in size
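Quantitative high-throughput format: AREc32 reporter cells, 1000 per well, received compound by pin transfer and were incubated 24 hr at 37 deg C, 5% CO2, before Steady-Glo luminescence detection.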
Nrf2 block – blocks Nrf2 signaling | A549 ARE-Fluc reporter, luciferase luminescence, 18-24 h | Potency, µM (titrated, usually from 46 µM), for the others: at the top dose activity change, negative = inhibition, usual class: inhibitors | hit rate 2.1% among 360,000; further: on the % scale 0 is the no-effect control and ±100 the full control effect; nearly all actives have a fitted effect of over 60% in size
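Two sequential reads on A549 ARE_Fluc cells exposed to compound for 18-24 h: a CellTiter-Fluor fluorescence read for viability, then a luciferase luminescence read for Nrf2/ARE activity.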
* hit, by the source's call; i = inactive; ? = inconclusive; . = no result given; [ ] = remark or other dose. The call rests on the fitted dose curve; in most records, active means well fitted curve in the direction sought with a large enough effect; inconclusive means small, poorly fitted or top-dose-only effect, or another doubt; inactive means no such curve, though single readings can be large; an effect the other way counts as inactive or inconclusive. Potency means the concentration at half of the fitted maximal effect.

SMILES	S2 tox	A549 viability	ATXN2 expr inh	Nrf2 ARE act	Nrf2 block
O=C(Nc1cccc(F)c1)C1CCN(S(=O)(=O)c2ccc3[nH]c4c(c3c2)CCCCC4)CC1	.	-29.7%	.	-0.8%	18.4µM*
O=c1c2cc(C(F)(F)F)ccc2sn1-c1ccccc1	?	.	4.4%	-0.9%	.
COc1ccccc1N1C(=O)c2cccnc2C1=O	i	-2.7%	.	-0.7%	3.3%
C#CCN(C[C@@H]1[C@@H](OC(=O)NCc2ccco2)[C@@H](OC(=O)NCc2ccco2)Cn2c(=O)ccc(=O)n21)S(=O)(=O)c1ccc(C)cc1	25.1µM*	.	14.1µM*	-6.0%	.
C#Cc1nc(Nc2cccc(Cl)c2)nc(NC2CCCC2)n1	.	-8.1%	.	.	?
Cc1cccc(/C=N/Nc2nncc3ccccc23)c1	i	-3.3%	-13.5%	0.8%	?
O=C1N[C@@H](c2ccccc2)COC(=O)[C@H](Cc2ccc(F)cc2)CC/C=C/C[C@@H]1CC(=O)N(CCO)Cc1ccccc1	10µM*	?	?	-0.1%	?
C[C@H](C(=O)OCO/N=[N+](\[O-])N1CCCC1)c1cccc2ccccc12	.	-16.9%	.	.	2.9%
Cc1oc(-c2cccc(Cl)c2)nc1Cn1c(SCc2ccc(F)cc2)nc2cccnc21	.	-21.9%	.	0.3%	18.4µM*
CCC1(c2ccccc2)SCC(c2ccccc2)=NC1=O (configuration not stated)	i	-1.5%	-19.4%	-0.1%	18.4µM*
COc1cccc(CNC(=O)c2c(OC)cc(=O)n3c2CCN(C(=O)c2ccc(C)s2)CC3)c1	i	.	.	.	.
CC1(C)OC2=C(C(=O)c3ccccc3C2=O)[C@H](NCc2ccccc2)[C@H]1O	.	.	3.43µM*	.	.
O=C(Nc1cccc(C(=O)OCc2cc(=O)n3nc(C4CC4)sc3n2)c1)c1ccc(F)cc1	.	0.7%	.	-0.3%	.
COc1ccccc1OCC(=O)NCC1(N2CCOCC2)CCCCC1	.	0.0%	.	-0.1%	8.3%
Cc1sc2ncnc(N3CCC(C(=O)Nc4cc(S(C)(=O)=O)ccc4Cl)CC3)c2c1C	?	-11.5%	-34.9%	-0.3%	18.4µM*
Nc1ncc(-c2cccc(-c3nn4c(=O)cc(N5CCNCC5)nc4s3)c2)cn1	.	-4.7%	.	.	3.2%
CCC(=O)Nc1ccc(N2CCN(C(=O)c3ccccc3C)CC2)cc1	i	-16.5%	8.2%	-0.6%	-4.2%
CCc1ccc(Nc2cc(C)nc3nc(Cc4ccc(Cl)cc4)nn23)cc1	?	?	?	-1.6%	?
CCOc1cc(CNCCCN2CCOCC2)cc(Cl)c1OCC(=O)NC(C)(C)C	?	-7.5%	-16.3%	0.1%	6.1%
CCCC(=O)N1CCCC(c2cc(C(=O)Nc3ccccc3)no2)C1 (configuration not stated)	i	.	11.2µM*	-3.2%	.
COc1cccc(CCNC(=O)c2c(O)nc3ccccn3c2=O)c1	i	4.1%	9.8%	-1.1%	3.8%
Cc1cnc(Nc2nc3ccccc3o2)nc1C(=O)Nc1cccc(C(F)(F)F)c1	i	?	-29.0%	6.7%	16.4µM*
CCCCNC(=O)CC1N=C2c3ccccc3N=C(SCC(=O)Nc3ccccc3OC)N2C1=O (configuration not stated)	i	-22.7%	6.8%	0.1%	18.4µM*
C=CC[C@@H](CC(=O)N(CCO)Cc1ccccc1)C(=O)N[C@@H](COC(=O)[C@@H](CC=C)Cc1ccc(F)cc1)Cc1ccccc1	?	?	?	-4.7%	23.1µM*
COc1ccc(C2c3c(nc(C)[nH]c3=O)Oc3ccc4ccccc4c32)cc1OC (configuration not stated)	.	13.8%	.	.	-7.0%
SMILES	S2 tox	A549 viability	ATXN2 expr inh	Nrf2 ARE act	Nrf2 block
CCCc1cc(=O)[nH]c(SCC(=O)NC(=O)OCC)n1	i	-1.4%	-3.1%	-0.5%	6.2%
CC(=O)OCCN(C)c1cc(SC(C)C)c2nonc2c1[N+](=O)[O-]	?	-20.7%	-26.4%	?	-1.7%
CC1CCCCN1C(=O)CSc1nnc2c(n1)[nH]c1ccc(F)cc12 (configuration not stated)	i	3.2%	-22.5%	-1.1%	?
Nc1nc(=O)n([C@H]2CSC(CO)O2)cc1F (some centres not stated)	.	.	-5.0%	.	.
COc1ccccc1Cc1c(-c2ccc(OC)c(OC)c2)nc2ccc(C)cn12	22.4µM*	.	0.0%	4.6%	.
O=C1CC(c2ccccc2)CC(O)=C1C=Nc1ccccc1O (configuration not stated)	i	1.0%	.	14.1µM*	-15.8%
CCc1cccc(NC(=O)C(Cc2ccccc2)n2cccc2)c1 (configuration not stated)	.	-12.9%	.	-0.3%	20.6µM*
CCCCc1c(-c2ccccc2OC)ncn1CCc1cccc(OC)c1	31.6µM*	.	?	-0.5%	.
CCOC(=O)c1c(C)nn(-c2ccc(NC(=O)c3c(C)noc3C)cc2)c1C	i	2.5%	?	4.2%	?
CCCCCN(C(=O)CCC(=O)OCc1ccc(C(C)(C)C)cc1)c1c(N)n(CCCC)c(=O)[nH]c1=O	i	-12.2%	-24.8%	3.3%	13µM*
CN(C)S(=O)(=O)c1ccc(Cl)c(C(=O)Nc2cccc([N+](=O)[O-])c2)c1	.	-1.2%	-29.0%	13.2%	9.2µM*
CC(=O)Nc1cc(C(=O)N2CCN(C(=O)c3ccco3)CC2)cc2ncn(CCc3ccccn3)c12	i	.	.	.	.
Cc1nc2ccc(NS(=O)(=O)c3ccc(F)c(F)c3F)cc2s1	i	5.0%	.	3.9%	-22.1%
N#Cc1ccccc1NC(=O)c1ccccc1OCC(=O)Nc1ccc2c(c1)oc1ccccc12	i	2.7%	-23.8%	3.3%	?
C=CC[C@@H](Cc1ccc(F)cc1)C(=O)OC[C@H]1CCCN1C(=O)[C@@H](CC=C)CC(=O)N(CCO)Cc1ccccc1	.	-12.9%	?	-2.2%	?
COc1cccc(OCCSc2nc3ccccc3n2CC(=O)N2CCOCC2)c1	?	-5.6%	6.3%	-0.2%	?
O=C(CSc1nc(-c2ccco2)nc2cc(=O)[nH]n12)Nc1ccccc1Cl	i	17.6%	5.2%	14.1µM*	0.0%
O=C(O)c1cc(O)c2c(c1)[C@H]([C@H]1c3cc(C(=O)O)cc(O)c3C(=O)c3c(O[C@@H]4O[C@H](CO)[C@@H](O)[C@H](O)[C@H]4O)cccc31)c1cccc(OC3O[C@H](CO)[C@@H](O)[C@H](O)[C@H]3O)c1C2=O (some centres not stated)	?	16.4µM*	-25.9%	-0.6%	?
Cc1cc2c(s1)c1cnn(Cc3c(F)c(F)c(C(F)(F)F)c(F)c3F)c(=O)c1n2C	.	2.0%	.	.	1.8%
Cc1ccc(S(=O)(=O)c2c(C)nn(C(C)(C)C)c2OC(=O)C2CCCC2)cc1	?	-20.2%	?	-0.4%	20.6µM*
CCSc1nc2ccccc2n1C(=O)/C=C/c1ccc(OC)c(OC)c1	8.91µM*	?	7.94µM*	?	?
Cc1cccc(C)c1OCCn1c(C2CC(=O)N(c3cccc(Cl)c3)C2)nc2ccccc21 (configuration not stated)	i	?	-12.8%	-0.8%	20.6µM*
Cc1oc(-c2ccc(C(=O)Nc3ccc(F)cc3)cc2)nc1COc1ccccc1	.	-0.1%	.	-1.2%	-10.3%

Source: PubChem BioAssay
